# Source: publication PMC7862700, “An all-to-all approach to the identification of sequence-specific readers for epigenetic DNA modifications on cytosine”
# How the values were obtained:
# Experiment in all cases: DAPPL (digital affinity profiling via proximity ligation, sequencing); 10 mM Tris-HCl pH 7.5, 50 mM NaCl, 1 mM DTT, 4% glycerol, room temperature, 30 min; GST-TFs on glutathione beads, 16-mer random dsDNA library, 0.1% formaldehyde crosslink after washing; high values mean tight binding
# Conditions in all cases: protein: recombinant; tags: N-terminal GST; dsDNA, one strand shown
# FLI1 = biological target: T1, FLI1 (Homo sapiens, UniProt Q01543 1-452)
# T1 sequence: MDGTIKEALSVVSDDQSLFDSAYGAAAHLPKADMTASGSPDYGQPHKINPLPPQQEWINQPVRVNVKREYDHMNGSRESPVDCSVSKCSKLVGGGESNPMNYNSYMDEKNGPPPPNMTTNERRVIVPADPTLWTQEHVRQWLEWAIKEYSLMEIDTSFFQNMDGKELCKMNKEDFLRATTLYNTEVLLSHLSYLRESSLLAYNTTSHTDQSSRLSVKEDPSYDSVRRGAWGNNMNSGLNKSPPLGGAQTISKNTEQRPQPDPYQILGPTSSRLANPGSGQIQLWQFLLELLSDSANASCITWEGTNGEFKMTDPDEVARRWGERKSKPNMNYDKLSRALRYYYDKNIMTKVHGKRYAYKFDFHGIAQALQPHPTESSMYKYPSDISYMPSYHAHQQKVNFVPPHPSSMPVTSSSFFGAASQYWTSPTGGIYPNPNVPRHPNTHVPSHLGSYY
# Outline: (§1)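 Human transcription factors carrying a GST fusion were produced in yeast, bound to glutathione beads, tagged with DNA barcodes and pooled together with a tag-only sample. Each pool was held with 200 nmole of a random double-stranded 16-mer DNA library in Tris/NaCl/DTT/glycerol buffer for 30 min at room temperature, then washed, crosslinked in 0.1% formaldehyde, proximity-ligated with BsaI/T4 ligase (1 h, 37 °C), PCR-amplified and sequenced on an Illumina NextSeq500. Binding signal is the read frequency of each hexamer for a given factor divided by its frequency in the tag-only sample.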
# ELK1 = biological target: T2, ELK1 (Homo sapiens, UniProt P19419 1-428)
# T2 sequence: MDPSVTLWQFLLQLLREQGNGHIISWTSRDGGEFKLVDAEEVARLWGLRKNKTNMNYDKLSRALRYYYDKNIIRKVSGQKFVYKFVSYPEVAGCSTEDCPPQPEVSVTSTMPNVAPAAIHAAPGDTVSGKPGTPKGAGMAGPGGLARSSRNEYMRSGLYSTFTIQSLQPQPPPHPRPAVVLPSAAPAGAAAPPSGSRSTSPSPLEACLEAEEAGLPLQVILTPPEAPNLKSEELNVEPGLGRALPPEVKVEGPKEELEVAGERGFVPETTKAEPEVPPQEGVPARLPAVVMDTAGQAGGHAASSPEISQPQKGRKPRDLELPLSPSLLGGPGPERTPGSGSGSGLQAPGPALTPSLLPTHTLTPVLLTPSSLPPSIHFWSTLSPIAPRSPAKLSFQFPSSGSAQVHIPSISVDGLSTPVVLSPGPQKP
# Outline: as §1
# GABPA = biological target: T3, GABPA (Homo sapiens, UniProt Q06546 1-454)
# T3 sequence: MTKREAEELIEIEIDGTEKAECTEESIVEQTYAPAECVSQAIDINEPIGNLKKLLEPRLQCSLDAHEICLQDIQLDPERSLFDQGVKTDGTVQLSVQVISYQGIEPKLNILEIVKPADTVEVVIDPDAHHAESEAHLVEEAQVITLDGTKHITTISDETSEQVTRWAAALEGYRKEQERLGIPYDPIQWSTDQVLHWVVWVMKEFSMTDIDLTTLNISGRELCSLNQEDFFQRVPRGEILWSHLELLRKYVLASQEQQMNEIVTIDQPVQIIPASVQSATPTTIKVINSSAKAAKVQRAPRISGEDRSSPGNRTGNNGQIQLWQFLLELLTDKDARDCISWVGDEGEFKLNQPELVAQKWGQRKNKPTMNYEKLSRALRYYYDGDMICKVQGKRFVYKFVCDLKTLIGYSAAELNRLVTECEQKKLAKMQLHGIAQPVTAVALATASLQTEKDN
# Outline: as §1
# ERG = biological target: T4, ERG (Homo sapiens, UniProt P11308 1-479)
# T4 sequence: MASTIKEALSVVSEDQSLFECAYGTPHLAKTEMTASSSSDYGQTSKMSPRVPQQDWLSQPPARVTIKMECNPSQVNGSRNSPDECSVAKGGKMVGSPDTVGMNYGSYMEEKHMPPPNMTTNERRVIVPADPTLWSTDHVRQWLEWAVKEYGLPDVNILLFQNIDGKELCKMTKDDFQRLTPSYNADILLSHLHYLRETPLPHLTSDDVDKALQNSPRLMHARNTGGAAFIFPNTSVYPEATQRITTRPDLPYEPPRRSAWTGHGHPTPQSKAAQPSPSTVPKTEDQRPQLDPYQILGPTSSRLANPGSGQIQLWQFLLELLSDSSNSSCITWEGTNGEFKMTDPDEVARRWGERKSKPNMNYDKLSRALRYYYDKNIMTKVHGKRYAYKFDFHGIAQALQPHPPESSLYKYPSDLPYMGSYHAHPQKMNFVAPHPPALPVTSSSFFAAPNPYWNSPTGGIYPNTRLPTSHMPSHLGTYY
# Outline: as §1
# ELF1 = ELF1 (Homo sapiens, UniProt P32519 1-619)
# Outline: as §1
# EHF = biological target: T5, EHF (Homo sapiens, UniProt Q9NZC4 1-300)
# T5 sequence: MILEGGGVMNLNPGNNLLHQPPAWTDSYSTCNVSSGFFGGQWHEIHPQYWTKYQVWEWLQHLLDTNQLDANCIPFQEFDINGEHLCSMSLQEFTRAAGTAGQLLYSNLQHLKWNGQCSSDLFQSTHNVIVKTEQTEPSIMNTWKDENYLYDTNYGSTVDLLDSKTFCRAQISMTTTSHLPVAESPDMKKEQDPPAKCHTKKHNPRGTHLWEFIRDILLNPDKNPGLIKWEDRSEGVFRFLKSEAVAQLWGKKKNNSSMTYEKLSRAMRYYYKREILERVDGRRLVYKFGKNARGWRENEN
# Outline: as §1
# SPIB = SPIB (Homo sapiens, UniProt Q01892 1-262)
# Outline: as §1
# ELK3 = biological target: T6, ELK3 (Homo sapiens, UniProt P41970 1-407)
# T6 sequence: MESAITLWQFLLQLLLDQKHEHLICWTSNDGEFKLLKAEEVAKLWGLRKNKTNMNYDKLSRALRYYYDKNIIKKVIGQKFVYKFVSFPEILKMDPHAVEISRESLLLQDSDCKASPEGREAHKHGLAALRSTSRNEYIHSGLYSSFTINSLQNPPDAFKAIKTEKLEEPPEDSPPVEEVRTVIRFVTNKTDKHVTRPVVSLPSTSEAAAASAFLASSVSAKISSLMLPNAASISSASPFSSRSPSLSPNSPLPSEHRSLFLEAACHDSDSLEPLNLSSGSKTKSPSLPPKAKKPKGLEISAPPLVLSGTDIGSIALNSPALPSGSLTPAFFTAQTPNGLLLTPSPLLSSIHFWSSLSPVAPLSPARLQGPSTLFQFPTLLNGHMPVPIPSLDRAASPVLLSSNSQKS
# Outline: as §1
# FEV = biological target: T7, FEV (Homo sapiens, UniProt Q99581 1-238)
# T7 sequence: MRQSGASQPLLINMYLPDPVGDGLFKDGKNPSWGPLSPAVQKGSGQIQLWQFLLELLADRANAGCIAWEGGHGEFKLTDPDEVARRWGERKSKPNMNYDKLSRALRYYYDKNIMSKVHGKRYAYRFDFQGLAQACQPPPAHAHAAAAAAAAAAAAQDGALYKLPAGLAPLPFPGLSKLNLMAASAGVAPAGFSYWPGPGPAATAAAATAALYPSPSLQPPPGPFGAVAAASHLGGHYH
# Outline: as §1
# ETV5 = ETV5 (Homo sapiens, UniProt P41161 1-510)
# Outline: as §1
# SPIC = biological target: T8, SPIC (Homo sapiens, UniProt Q8N5J4 1-248)
# T8 sequence: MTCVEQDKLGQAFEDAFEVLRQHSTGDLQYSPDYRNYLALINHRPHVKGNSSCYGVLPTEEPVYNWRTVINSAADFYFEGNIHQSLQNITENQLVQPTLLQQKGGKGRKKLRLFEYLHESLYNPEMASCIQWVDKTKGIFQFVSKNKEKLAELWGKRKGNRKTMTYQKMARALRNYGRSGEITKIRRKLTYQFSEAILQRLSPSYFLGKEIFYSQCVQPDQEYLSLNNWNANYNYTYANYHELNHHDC
# Outline: as §1
# ELF4 = ELF4 (Homo sapiens, UniProt Q99607 1-663)
# Outline: as §1
# ETV1 = ETV1 (Homo sapiens, UniProt P50549 1-477)
# Outline: as §1
# ERF = biological target: T9, ERF (Homo sapiens, UniProt P50548 1-548)
# T9 sequence: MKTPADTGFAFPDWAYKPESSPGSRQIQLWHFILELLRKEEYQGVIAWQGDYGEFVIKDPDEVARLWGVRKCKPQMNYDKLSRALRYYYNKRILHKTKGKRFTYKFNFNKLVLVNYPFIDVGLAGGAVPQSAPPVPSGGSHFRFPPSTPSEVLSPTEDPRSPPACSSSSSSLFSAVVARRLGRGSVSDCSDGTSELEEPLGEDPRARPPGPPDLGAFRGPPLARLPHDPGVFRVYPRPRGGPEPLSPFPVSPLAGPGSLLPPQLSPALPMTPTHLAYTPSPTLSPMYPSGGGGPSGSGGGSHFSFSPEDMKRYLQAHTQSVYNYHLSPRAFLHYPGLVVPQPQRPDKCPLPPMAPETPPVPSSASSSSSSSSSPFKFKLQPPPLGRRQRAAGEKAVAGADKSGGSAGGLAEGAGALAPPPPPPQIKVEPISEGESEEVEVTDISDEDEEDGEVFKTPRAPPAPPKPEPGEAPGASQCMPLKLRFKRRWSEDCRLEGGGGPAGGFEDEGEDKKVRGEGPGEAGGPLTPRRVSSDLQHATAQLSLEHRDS
# Outline: as §1
# ETV3L = biological target: T10, ETV3L (Homo sapiens, UniProt Q6ZN32 1-361)
# T10 sequence: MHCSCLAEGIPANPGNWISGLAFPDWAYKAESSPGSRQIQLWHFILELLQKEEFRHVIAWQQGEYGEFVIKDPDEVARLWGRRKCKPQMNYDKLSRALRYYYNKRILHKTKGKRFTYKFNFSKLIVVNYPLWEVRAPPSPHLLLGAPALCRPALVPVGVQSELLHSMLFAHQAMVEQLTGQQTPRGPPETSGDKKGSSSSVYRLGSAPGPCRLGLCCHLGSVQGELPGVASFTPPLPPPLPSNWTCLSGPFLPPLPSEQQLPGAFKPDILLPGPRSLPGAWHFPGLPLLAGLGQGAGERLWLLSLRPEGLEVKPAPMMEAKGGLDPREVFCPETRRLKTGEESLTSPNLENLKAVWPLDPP
# Outline: as §1
# ETS2 = biological target: T11, ETS2 (Homo sapiens, UniProt P15036 1-469)
# T11 sequence: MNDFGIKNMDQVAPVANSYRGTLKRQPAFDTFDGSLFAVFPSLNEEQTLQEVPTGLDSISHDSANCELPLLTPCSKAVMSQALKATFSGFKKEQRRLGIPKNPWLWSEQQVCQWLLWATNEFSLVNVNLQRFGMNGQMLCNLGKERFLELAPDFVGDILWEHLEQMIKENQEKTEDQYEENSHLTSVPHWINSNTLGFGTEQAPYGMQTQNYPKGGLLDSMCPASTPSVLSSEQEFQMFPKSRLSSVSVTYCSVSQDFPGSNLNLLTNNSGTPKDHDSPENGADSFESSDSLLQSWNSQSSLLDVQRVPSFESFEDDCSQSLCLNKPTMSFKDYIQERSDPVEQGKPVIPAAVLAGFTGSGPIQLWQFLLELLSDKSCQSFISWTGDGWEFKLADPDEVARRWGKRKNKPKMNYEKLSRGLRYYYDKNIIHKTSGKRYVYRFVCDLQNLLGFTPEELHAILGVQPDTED
# Outline: as §1
# SPDEF = biological target: T12, SPDEF (Homo sapiens, UniProt O95238 1-335)
# T12 sequence: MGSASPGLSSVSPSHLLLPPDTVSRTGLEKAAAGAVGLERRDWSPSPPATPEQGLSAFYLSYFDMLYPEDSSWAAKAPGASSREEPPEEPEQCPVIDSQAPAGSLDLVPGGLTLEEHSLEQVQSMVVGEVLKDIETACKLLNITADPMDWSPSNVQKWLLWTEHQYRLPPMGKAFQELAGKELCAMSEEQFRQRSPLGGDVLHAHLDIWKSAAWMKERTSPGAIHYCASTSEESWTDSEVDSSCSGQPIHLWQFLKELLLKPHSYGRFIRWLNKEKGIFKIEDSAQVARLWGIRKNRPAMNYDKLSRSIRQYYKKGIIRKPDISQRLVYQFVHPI
# Outline: as §1
# ETV3 = biological target: T13, ETV3 (Homo sapiens, UniProt P41162-2 1-143)
# T13 sequence: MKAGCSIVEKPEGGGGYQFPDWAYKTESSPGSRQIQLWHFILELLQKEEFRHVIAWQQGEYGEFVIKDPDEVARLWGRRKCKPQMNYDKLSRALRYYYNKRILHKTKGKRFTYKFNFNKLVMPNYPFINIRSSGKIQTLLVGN
# Outline: as §1
# ELF1, sequence (P32519 whole entry): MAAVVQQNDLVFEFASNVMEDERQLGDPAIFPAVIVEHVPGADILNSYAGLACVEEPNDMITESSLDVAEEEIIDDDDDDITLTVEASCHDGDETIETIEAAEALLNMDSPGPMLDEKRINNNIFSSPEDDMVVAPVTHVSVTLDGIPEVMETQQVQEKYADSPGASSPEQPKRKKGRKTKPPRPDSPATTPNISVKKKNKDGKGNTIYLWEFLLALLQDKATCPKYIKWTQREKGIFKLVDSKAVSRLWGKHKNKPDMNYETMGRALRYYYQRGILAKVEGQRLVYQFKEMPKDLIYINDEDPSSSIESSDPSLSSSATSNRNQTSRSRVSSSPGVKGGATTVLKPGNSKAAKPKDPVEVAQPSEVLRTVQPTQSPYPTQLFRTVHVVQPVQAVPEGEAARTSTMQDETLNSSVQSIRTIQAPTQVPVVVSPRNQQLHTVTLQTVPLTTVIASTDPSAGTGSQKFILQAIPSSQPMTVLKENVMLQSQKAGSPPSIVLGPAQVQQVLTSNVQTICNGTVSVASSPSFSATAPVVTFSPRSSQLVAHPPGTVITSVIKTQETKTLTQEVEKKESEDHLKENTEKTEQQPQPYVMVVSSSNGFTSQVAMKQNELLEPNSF
# ELF4, sequence (Q99607 whole entry): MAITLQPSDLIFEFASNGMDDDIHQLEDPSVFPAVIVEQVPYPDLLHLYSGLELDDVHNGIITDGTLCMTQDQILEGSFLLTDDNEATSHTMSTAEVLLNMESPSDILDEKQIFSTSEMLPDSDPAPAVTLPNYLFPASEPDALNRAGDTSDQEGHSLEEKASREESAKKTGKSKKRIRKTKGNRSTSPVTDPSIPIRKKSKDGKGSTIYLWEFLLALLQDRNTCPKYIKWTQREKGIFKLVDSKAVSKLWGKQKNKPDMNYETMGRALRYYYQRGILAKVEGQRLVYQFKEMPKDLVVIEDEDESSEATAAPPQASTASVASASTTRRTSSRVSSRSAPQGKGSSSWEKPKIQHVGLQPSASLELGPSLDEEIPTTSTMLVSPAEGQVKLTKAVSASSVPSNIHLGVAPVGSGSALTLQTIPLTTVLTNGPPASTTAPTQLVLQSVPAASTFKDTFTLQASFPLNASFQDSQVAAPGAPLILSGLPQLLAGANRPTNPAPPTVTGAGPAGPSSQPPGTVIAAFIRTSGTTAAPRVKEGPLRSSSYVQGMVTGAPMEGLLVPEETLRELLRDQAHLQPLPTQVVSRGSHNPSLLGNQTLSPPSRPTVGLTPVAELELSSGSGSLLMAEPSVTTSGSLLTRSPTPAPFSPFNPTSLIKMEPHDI
# ETV5, sequence (P41161 whole entry): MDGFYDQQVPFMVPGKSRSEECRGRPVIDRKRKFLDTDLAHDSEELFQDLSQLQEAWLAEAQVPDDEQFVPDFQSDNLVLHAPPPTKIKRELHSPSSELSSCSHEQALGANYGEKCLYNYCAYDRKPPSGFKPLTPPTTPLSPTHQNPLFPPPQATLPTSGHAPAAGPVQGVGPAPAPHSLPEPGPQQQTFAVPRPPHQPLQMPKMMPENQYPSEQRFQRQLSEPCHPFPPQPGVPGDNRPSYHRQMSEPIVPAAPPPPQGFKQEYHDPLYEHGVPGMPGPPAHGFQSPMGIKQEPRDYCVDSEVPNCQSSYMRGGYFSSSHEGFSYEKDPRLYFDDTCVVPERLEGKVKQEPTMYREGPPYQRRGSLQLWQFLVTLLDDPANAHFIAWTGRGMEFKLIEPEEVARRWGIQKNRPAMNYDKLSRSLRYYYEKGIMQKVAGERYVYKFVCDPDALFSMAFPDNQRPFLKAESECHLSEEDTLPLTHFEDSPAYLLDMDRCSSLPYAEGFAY
# ETV1, sequence (P50549 whole entry): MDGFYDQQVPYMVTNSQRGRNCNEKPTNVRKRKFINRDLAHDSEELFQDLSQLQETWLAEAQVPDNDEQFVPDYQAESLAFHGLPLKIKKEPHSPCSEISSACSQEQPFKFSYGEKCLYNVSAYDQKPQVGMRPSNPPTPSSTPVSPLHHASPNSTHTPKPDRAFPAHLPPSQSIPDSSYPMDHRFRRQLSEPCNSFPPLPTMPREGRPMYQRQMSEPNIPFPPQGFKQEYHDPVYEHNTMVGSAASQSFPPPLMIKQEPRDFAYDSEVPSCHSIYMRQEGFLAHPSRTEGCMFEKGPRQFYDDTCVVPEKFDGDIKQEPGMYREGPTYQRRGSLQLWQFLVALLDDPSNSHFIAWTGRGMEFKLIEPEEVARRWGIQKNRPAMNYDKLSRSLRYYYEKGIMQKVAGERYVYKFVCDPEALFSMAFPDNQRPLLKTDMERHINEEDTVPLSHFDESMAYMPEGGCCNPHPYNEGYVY
# SPIB, sequence (Q01892 whole entry): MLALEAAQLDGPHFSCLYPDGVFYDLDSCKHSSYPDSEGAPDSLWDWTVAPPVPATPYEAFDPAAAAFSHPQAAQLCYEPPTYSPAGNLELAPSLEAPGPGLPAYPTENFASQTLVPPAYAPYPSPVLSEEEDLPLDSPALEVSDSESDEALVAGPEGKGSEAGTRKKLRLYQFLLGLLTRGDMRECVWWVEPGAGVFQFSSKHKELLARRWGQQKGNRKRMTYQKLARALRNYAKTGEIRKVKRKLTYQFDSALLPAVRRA
sequence,measurement,setting,value
TCAACA,binding signal,FLI1,"1.06 fold enrichment (6-mer frequency, TF over GST control)"
same,binding signal,ELK1,"1.13 fold enrichment (6-mer frequency, TF over GST control)"
same,binding signal,GABPA,"1.11 fold enrichment (6-mer frequency, TF over GST control)"
same,binding signal,ERG,"1.04 fold enrichment (6-mer frequency, TF over GST control)"
same,binding signal,ELF1,"1.03 fold enrichment (6-mer frequency, TF over GST control)"
same,binding signal,EHF,"1.05 fold enrichment (6-mer frequency, TF over GST control)"
same,binding signal,SPIB,"1.01 fold enrichment (6-mer frequency, TF over GST control)"
same,binding signal,ELK3,"1.06 fold enrichment (6-mer frequency, TF over GST control)"
same,binding signal,FEV,"1.05 fold enrichment (6-mer frequency, TF over GST control)"
same,binding signal,ETV5,"1.04 fold enrichment (6-mer frequency, TF over GST control)"
same,binding signal,SPIC,"1.05 fold enrichment (6-mer frequency, TF over GST control)"
same,binding signal,ELF4,"1.07 fold enrichment (6-mer frequency, TF over GST control)"
same,binding signal,ETV1,"1.06 fold enrichment (6-mer frequency, TF over GST control)"
same,binding signal,ERF,"1.03 fold enrichment (6-mer frequency, TF over GST control)"
same,binding signal,ETV3L,"1.09 fold enrichment (6-mer frequency, TF over GST control)"
same,binding signal,ETS2,"1.07 fold enrichment (6-mer frequency, TF over GST control)"
same,binding signal,SPDEF,"1.07 fold enrichment (6-mer frequency, TF over GST control)"
same,binding signal,ETV3,"1.08 fold enrichment (6-mer frequency, TF over GST control)"
